The record followed here is PubChem BioAssay.

Calls of active or inactive are those of the source. Unless noted, the rule behind the calls is not given here.

Experiment [1] is described as follows: resazurin metabolic signal in HepG2 cells – cell-based, resazurin fluorescence, 24 h, PK04 Diversity Set, profiling panel (AID 1172). Note: test concentration not given here. Particulars: HepG2 viability, higher = more signal. A general note: Resazurin is reduced to fluorescent resorufin, in cell work by metabolically active cells.
Experiment [2] in a line: budding yeast growth changes without added modifier – OD600, strain BY4716, 24 h, basal condition, primary screen (AID 1173). Particulars: S. cerevisiae BY4716 growth, OD600, 24 h; higher = more signal, called active from +8 up or from −8 down.
Experiment [3] in a line: viability profiling in MM1S myeloma cells – cell-based, resazurin fluorescence, basal, 24 h, PK04 Diversity Set, profiling panel (AID 1174). Note: test concentration not given here. Particulars: higher = more signal, called active from +8 up or from −8 down.
Experiment [4] has as its target Dihydroorotate dehydrogenase (quinone), mitochondrial (Plasmodium falciparum (isolate 3D7)) (UniProt Q08210). As to the kind of experiment: inhibition of P. falciparum DHODH – biochemical, C-terminal His tag, absorbance 600 nm, primary screen (AID 1175).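 Note: recombinant parasite enzyme with a five histidine tag at its C terminus; test concentration not given here.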 Particulars: PfDHODH enzyme, DCIP absorbance 600 nm; higher = more signal, called active from +8 up or from −8 down.

Experiment [5] can be described thus: inhibition of PAO1 biofilm formation – strain PAO1, LB-PBS medium, absorbance 600 nm, primary screen (AID 1176). Note: test concentration not given here. Particulars: P. aeruginosa PAO1 growth/biofilm, A600, 12 h; higher = more signal.
The nature of experiment [6]: growth modulation of vineyard yeast isolate – strain RM11-1a, OD600, basal, 24 h, primary screen (AID 1177).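 Note: cultures grown under basal conditions with no added stressor; test concentration not given here.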 Particulars: S. cerevisiae RM11-1a growth, OD600, 24 h; higher = more signal, called active from +8 up or from −8 down.
A short description of experiment [7]: growth of efflux-deficient E. coli DRC39 – strain DRC39, OD650, 24 h, E. coli filamentation inducers, primary screen (AID 1178).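 Note: growth measured as culture turbidity by optical density at 650 nm; test concentration not given here.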 Particulars: E. coli DRC39 acrAB, higher = more signal, called active from +8 up or from −8 down.
A short description of experiment [8]: growth of efflux-deficient E. coli DRC39 – strain DRC39, OD650, 48 h, E. coli filamentation inducers, primary screen (AID 1179).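 Note: screen aims at cell division blockers that make cells filament.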 Particulars: E. coli DRC39 delta-acrAB growth, higher = more signal, called active from +8 up or from −8 down.
A short description of experiment [9]: viability profiling in RPMI8226 myeloma cells – cell-based, resazurin fluorescence, basal, 24 h, PK04 Diversity Set, profiling panel (AID 1180).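 Note: RPMI8826 multiple myeloma cell line at 5000 cells per well; test concentration not given here.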 Particulars: higher = more signal.
The target of experiment [10] is E3 ubiquitin-protein ligase XIAP (Homo sapiens) (UniProt P98170). Description: small molecules binding XIAP protein – biophysical, small-molecule microarray, fluorescence 635 nm, primary screen (AID 1181).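 Note: score merges 667 nm emission and signal to noise over triplicate slides.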 Particulars: higher = more signal.
Chain of E3 ubiquitin-protein ligase XIAP (Homo sapiens) (P98170 whole entry, looked up): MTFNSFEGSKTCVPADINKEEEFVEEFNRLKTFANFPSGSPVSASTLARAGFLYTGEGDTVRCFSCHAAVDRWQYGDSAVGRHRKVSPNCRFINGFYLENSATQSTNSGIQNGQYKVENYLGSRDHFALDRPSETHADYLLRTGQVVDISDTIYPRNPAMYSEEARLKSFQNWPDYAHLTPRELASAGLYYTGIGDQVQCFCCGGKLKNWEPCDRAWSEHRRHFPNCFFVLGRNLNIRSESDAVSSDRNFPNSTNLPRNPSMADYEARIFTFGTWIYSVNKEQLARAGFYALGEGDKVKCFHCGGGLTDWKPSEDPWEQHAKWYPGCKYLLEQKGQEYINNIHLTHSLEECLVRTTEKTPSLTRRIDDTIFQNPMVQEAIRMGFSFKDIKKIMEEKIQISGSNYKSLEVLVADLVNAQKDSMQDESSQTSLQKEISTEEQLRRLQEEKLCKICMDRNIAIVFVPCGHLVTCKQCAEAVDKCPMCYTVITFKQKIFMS

Chain of Dihydroorotate dehydrogenase (quinone), mitochondrial (Plasmodium falciparum (isolate 3D7)) (Q08210 whole entry, looked up): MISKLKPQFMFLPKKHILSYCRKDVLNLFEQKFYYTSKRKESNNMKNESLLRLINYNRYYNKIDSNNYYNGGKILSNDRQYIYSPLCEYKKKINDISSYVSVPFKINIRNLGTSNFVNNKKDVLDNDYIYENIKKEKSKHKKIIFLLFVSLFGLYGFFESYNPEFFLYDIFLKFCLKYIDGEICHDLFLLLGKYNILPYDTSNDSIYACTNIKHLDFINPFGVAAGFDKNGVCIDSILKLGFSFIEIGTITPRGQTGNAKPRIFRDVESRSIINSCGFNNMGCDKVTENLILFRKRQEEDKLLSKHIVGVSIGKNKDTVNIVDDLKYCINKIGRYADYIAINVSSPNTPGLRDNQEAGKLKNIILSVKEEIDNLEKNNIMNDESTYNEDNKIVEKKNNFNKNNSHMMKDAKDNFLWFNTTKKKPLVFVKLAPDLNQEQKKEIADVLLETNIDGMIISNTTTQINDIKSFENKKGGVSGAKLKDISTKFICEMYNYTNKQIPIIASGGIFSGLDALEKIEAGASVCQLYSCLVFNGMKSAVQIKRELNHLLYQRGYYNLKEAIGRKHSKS

Take `COc1cccc([C@H]2Oc3ccc(OC)cc3C(=NOC(C)CN3CCCCc4nc(C)c(C)cc43)[C@@H]2O)c1` (stereo not given in full): the z-score is -0.621 in [1]; -0.951 (inactive) in experiment [2]; -1.16 (inactive) in [3]; 0.253 (inactive) in experiment [5]; -0.0905 (inactive) in [6]; 0.597 (inactive) in [7]. Moreover, the z-score is 0.748 (inactive) in experiment [8] and -1.16 in [9]. Further, the composite z-score is -0.695 (inactive) in [4] and -0.0525 in [10].
For `COC(=O)[C@H](C)NC(=O)CCC1CC(OC(=O)NCc2ccc3c(c2)OCO3)CC2(CCCC(COC(=O)NCCc3ccccc3OC)O2)O1` (stereo not given in full), the z-score in experiment [1] was -0.134; in experiment [2], -0.148 (inactive); in experiment [3], -0.344 (inactive); in experiment [5], 0.238 (inactive); in [6], 0.0525 (inactive); in experiment [7], 0.775 (inactive). In addition, the values for the z-score in [8] and in experiment [9] were 0.451 (inactive) and -0.229, respectively. The composite z-score is -1.07 (inactive) in experiment [4] and -0.252 in experiment [10].
On to `CO[C@H]1COC(=O)[C@@H](C)COC(=O)[C@H](C)NC(=O)CC=C[C@H]1C`, for which the z-score was 0.926 in [1]; -0.916 (inactive) in [2]; 0.433 (inactive) in experiment [3]; -1.13 (inactive) in experiment [5]; -0.212 (inactive) in experiment [6]; 0.618 (inactive) in experiment [7]. The z-score is -0.539 (inactive) in experiment [8] and 0.351 in experiment [9]. Also, the composite z-score was 0.289 (inactive) in experiment [4] and -0.327 in experiment [10].
For the molecule `CO[C@H]1COC(=O)[C@@H](C)COC(=O)[C@@H](OCc2ccccc2)C=C[C@@H]1C`, the z-score in [1] was 0.409; in experiment [2], -0.471 (inactive); in [3] it was 0.687 (inactive); in experiment [5] it was -0.601 (inactive); in experiment [6] it was 1.14 (inactive); in experiment [7] it was 0.334 (inactive). Moreover, the z-score was -0.183 (inactive) in [8] and 0.681 in experiment [9]. The composite z-score in experiment [4] is 0.976 (inactive); in experiment [10], 0.131.
As for `CCOC(=O)[C@H](Cc1ccccc1)NC(=O)CCC1CC(OC(=O)NCc2cccc3ccccc23)CC2(CCCC(COC(=O)NCc3ccccc3)O2)O1` (stereo not given in full), the z-score is 0.466 in [1]; -2.55 (inactive) in [2]; 1.12 (inactive) in [3]; 0.709 (inactive) in [5]; -2.62 (inactive) in experiment [6]; -0.964 (inactive) in experiment [7]. In addition, the z-score in experiment [8] was -1.23 (inactive); in experiment [9] it was 1.03. Moreover, the figures for the composite z-score in experiment [4] and in experiment [10] were -2.79 (inactive) and 0.171, respectively.
With `O=c1n(Cc2cc3c(cc2Cl)OCO3)c(=O)n2n1CC[C@@H]1C(=NOCc3ccccc3)[C@H]3O[C@H]3[C@@H](O)[C@@H]12`, the z-score in [1] is -0.0806; in [2] it was -1.61 (inactive); in [3], -0.595 (inactive); in [5], 0.14 (inactive); in experiment [6], -1.8 (inactive); in experiment [7], -0.485 (inactive). In addition, the z-score in experiment [8] was -0.628 (inactive); in experiment [9], -1.02. In addition, the composite z-score in experiment [4] is -1.22 (inactive); in [10] it was -0.0365.
Consider `COc1ccc(COC(=O)NN=C2C[C@@H](O)[C@@H](O)[C@@H]3[C@@H]4C(=O)N(C5CCCCC5)C(=O)[C@@H]4CC[C@H]23)cc1`, for which the z-score in experiment [1] is -0.689; in [2], 1.07 (inactive); in [3], -1.15 (inactive); in experiment [5], 1 (inactive); in experiment [6], 0.335 (inactive); in [7], -0.189 (inactive). In addition, the results for the z-score in experiment [8] and in [9] were -0.582 (inactive) and -0.363, respectively. The composite z-score is 0.608 (inactive) in experiment [4] and -0.267 in experiment [10].
In the case of `O=C(NN=C1C[C@@H](O)[C@@H](O)[C@@H]2[C@@H]3C(=O)N(C4CCCCC4)C(=O)[C@@H]3CC[C@H]12)OCc1ccccc1`, the z-score in experiment [1] is -0.383; in [2], 0.112 (inactive); in experiment [3], -0.531 (inactive); in [5], 0.307 (inactive); in [6], -0.182 (inactive); in [7], 0.061 (inactive). For the same molecule, the z-score in [8] is -0.0133 (inactive); in experiment [9] it was -0.901. In addition, the composite z-score in experiment [4] is -0.135 (inactive); in [10], 0.0942.
Take `COc1ccc(O[C@@H]2[C@H](O)CO[C@H]2C=Cc2ccccc2)cc1`: the z-score in experiment [1] is -1.03; in experiment [2] it was -4.4 (inactive); in experiment [3], -0.0321 (inactive); in experiment [5], 0.83 (inactive); in [6] it was -1.85 (inactive); in experiment [7], 0.988 (inactive). The z-score in experiment [8] was -0.741 (inactive); in experiment [9] it was -0.473. Moreover, the figures for the composite z-score in experiment [4] and in [10] were -1.24 (inactive) and -0.113, respectively.
Take `CCOC(=O)[C@H](CC(C)C)NC(=O)CCC1CC(OC(=O)NCc2cccc3ccccc23)CC2(CCCC(COC(=O)NCc3ccncc3)O2)O1` (stereo not given in full): the z-score in experiment [1] is -0.232; in experiment [2], -0.101 (inactive); in experiment [3], 0.192 (inactive); in [5], 0.368 (inactive); in [6], 0.559 (inactive); in experiment [7], 1.1 (inactive). Further, the z-score in experiment [8] is 0.399 (inactive); in experiment [9] it was -0.404. For the same molecule, the composite z-score in experiment [4] is 0.0964 (inactive); in [10] it was -0.105.
For the molecule `O=C1C[C@@H](O)[C@@H](O)[C@@H]2[C@@H]3C(=O)N(Cc4ccccc4)C(=O)[C@@H]3CC[C@@H]12`, the z-score in [1] was 0.568; in experiment [2], 0.178 (inactive); in [3] it was 0.144 (inactive); in [5], -0.425 (inactive); in experiment [6] it was 0.0564 (inactive); in [7], -0.7 (inactive). In addition, the z-score in experiment [8] is -0.564 (inactive); in experiment [9] it was 0.112. The composite z-score was 0.378 (inactive) in experiment [4] and 0.126 in experiment [10].
As to `CCOC(=O)[C@H](Cc1ccccc1)NC(=O)CCC1CC(OC(=O)NCCc2ccc(F)cc2)CC2(CCCC(COC(=O)NCCc3ccccc3OC)O2)O1` (stereo not given in full), the z-score in experiment [1] was -0.0425; in experiment [2], 0.456 (inactive); in [3], -0.288 (inactive); in [5], 0.626 (inactive); in experiment [6], 0.476 (inactive); in experiment [7], -0.0222 (inactive). The figures for the z-score in [8] and in experiment [9] were -1.19 (inactive) and 0.0228, respectively. Also, the results for the composite z-score in [4] and in experiment [10] were -0.732 (inactive) and -0.0796, respectively.
Regarding `C=CC[C@@H]1C=C[C@H](ON=C(C)CCN2CCc3nc(-c4ccccc4)c(-c4ccccc4)cc3C2)[C@@H](CO)O1`, the z-score in experiment [1] was -0.244; in [2], -1.96 (inactive); in [3] it was -2.02 (inactive); in [5], 0.0767 (inactive); in [6], 0.124 (inactive); in experiment [7], 0.921 (inactive). Moreover, the z-score in experiment [8] was 0.392 (inactive); in experiment [9] it was 0.365. For the same molecule, the composite z-score in experiment [4] is -0.126 (inactive); in [10] it was -0.12.
